Measurements taken from PubChem BioAssay (Tox21).
Several values for one entry are separate records, joined by “and”; a condition that tells them apart may be missing. Equal values may be shown once. Inconclusive results are not listed. Some compounds were tested as several samples or in several runs, with calls that do not always agree. Activity calls are given as the source filed them. The rule behind the calls is not given here.

Experiment: qHTS assay to identify small molecule antagonists of the estrogen related receptor signaling pathway with the pleiotropic PPARgamma coactivator (PGC) from Tox21 10K library (AID 1224841); note: actives are mostly falling curves and most rising ones were filed inactive; nearly all actives have a fitted effect of over 50% in size
Settings: PGC/ERR reporter cell line, ONE-Glo luciferase, 18 h; series mostly up to 92.4 µM; activity, negative = inhibition: at the top concentration
Text: U.S. Tox21 Program National Center for Advancing Translational Sciences [NCATS] NIH Chemical Genomics Center [NCGC] U.S. Environmental Protection Agency [EPA] National Institutes of Environmental Health Sciences [NIEHS] National Toxicology Program [NTP] U.S. Food and Drug Administration [FDA] Tox21 Assay Overview: Estrogen related receptors (ERRs), the first orphan nuclear receptors discovered, play an important role in the control of cellular energy metabolism. ERRs are required for high-energy production in response to the environmental challenges. The pleiotropic PPARgamma coactivator (PGC) is a major partner of ERR and a key regulator in energy homeostasis. Together they have been implicated in the etiology of metabolic disorders such as Type 2 diabetes and metabolic syndrome. ERR-alpha was also identified as an adverse marker for breast cancer progression; ERR-alpha-positive tumors have a poor prognosis. To screen and to identify environmental compounds that perturb the ERR and PGC/ERR signaling pathways could provide valuable information for potential therapeutic or preventive measures in the treatment of metabolic disease. For identifying PGC/ERR antagonists, PGC/ERR cell line (provided by NTP) has been used to screen Tox21 10K library.
Tox21 Assay Protocol Summary: The PGC/ERR cells were dispensed at 2,000 cells/5 ul/well in 1536-well white plates using a Multidrop dispenser. After the assay plates were incubated at a 37 C/5% CO2 incubator for 6 hours, 23 nL of compounds dissolved in DMSO, positive and negative controls or DMSO only was transferred to the assay plate by a pin tool. The plates were incubated at 37 C for 18 hours. 4 ul/well of One-Glo reagent was added into the assay plates using a Flying Reagent Dispenser. After 30-minute incubation at room temperature, the luminescence intensity in the plates was measured using a ViewLux plate reader.
% is set by controls: 0 for no effect and ±100 for the full control effect; potency is the fitted concentration of half-maximal effect.

| SMILES | activity, negative = inhibition | Potency |
| --- | --- | --- |
| O=C(Nc1ccc(F)cc1F)c1cccnc1Oc1cccc(C(F)(F)F)c1 | 16.7% (inactive) |  |
| ClCBr | 1.36% (inactive) |  |
| COc1nc(C)nc(NC(=O)NS(=O)(=O)c2ccccc2Cl)n1 | -1.1% (inactive) |  |
| Cc1cc2c3c(c1)C(c1ccccc1)=N[C@@H](NC(=O)c1ccncc1)C(=O)N3CC2 | 4.22% (inactive) |  |
| O=[N+]([O-])C(Br)Br | -9.81% (inactive) |  |
| CC[C@]1(O)CC[C@H]2[C@@H]3CCC4=CCCC[C@@H]4[C@H]3CC[C@@]21C | 43.7% [at 42.5 µM] (inactive) |  |
| Fc1ccc(C(OCCN2CCN(CCCc3ccccc3)CC2)c2ccc(F)cc2)cc1 |  | 11.9 µM (active) |
| O=[N+]([O-])c1ccccc1-c1ccccc1 | 14.7% (inactive) |  |
| C#CC1(O)CCCCC1 | 7.42% (inactive) |  |
| CC(=O)[O][Pb]([c]1ccccc1)([c]1ccccc1)[c]1ccccc1 |  | 6.86 µM (active) |
| CCCCCCCCCCCCCCn1cc[n+](C)c1 |  | 24.4 µM (active) and 24.1 µM (active) and inactive |
| Nc1ccc(Cl)cc1C(=O)c1ccccc1F | 97.6% [at 42.5 µM] (inactive) |  |
| CCc1cccc(C)c1N(C(=O)CCl)[C@@H](C)COC |  | 30.6 µM (active) |
| Clc1ccc(C2(Cn3cncn3)OCCO2)c(Cl)c1 | -1.44% (inactive) |  |
| CC(Cc1ccc2c(c1)OCO2)NO (stereo not given) | 1.93% (inactive) |  |
| COP(=S)(OC)Oc1nc(Cl)c(Cl)cc1Cl | -5.71% (inactive) |  |
| CC(C)NCC(O)c1ccccc1Cl (stereo not given) | 5% [at 42.5 µM] (inactive) |  |
| c1ccc(N=NNc2ccccc2)cc1 |  | inactive |
| Cc1ccccc1OP(=O)(Oc1ccccc1C)Oc1ccccc1C | 43.7% (inactive) |  |
| CCOC(=O)CCN(SN(C)C(=O)Oc1cccc2c1OC(C)(C)C2)C(C)C |  | 30.6 µM (active) |

| SMILES | activity, negative = inhibition | Potency |
| --- | --- | --- |
| COP(=O)(OC)Oc1ccc([N+](=O)[O-])cc1 |  | 21.7 µM (active) |
| C[C@]12C/C(=C/O)C(=O)C[C@@H]1CC[C@@H]1[C@@H]2CC[C@@]2(C)[C@H]1CC[C@]2(C)O |  | 43.7 µM (active) and 26.6 µM (active) |
| CCN1CCC2(CC1)COc1cc3c(cc12)N(C(=O)c1ccc(-c2ccc(-c4nnc(C)o4)cc2C)cc1)CC3 |  | 7.96 µM (active) |
| Oc1cc(Cl)c(Cl)c(Cl)c1Cl |  | 21.2 µM (active) |
| CCNS(=O)(=O)C(F)(F)C(F)(F)C(F)(F)C(F)(F)C(F)(F)C(F)(F)C(F)(F)C(F)(F)F | -16.1% (inactive) |  |
| Oc1ccc([C@H]2CNCc3c2ccc(O)c3O)cc1O | 1.35% [at 42.5 µM] (inactive) |  |
| C=CCOC(=O)c1ccccc1N | -22.1% (inactive) |  |
| CC(Cc1ccc(OCC(=O)O)cc1)NCC(O)c1csc(C(F)(F)F)n1 (stereo not given) | 3.29% (inactive) |  |
| O=c1[nH]c2cc(Cl)ccc2n1C1CCNCC1 | -1.53% [at 42.5 µM] (inactive) |  |
| N#Cc1c[nH]cc1-c1cccc2c1OC(F)(F)O2 |  | 19.3 µM (active) |
| CCC(C)Nc1c([N+](=O)[O-])cc(C(C)(C)C)cc1[N+](=O)[O-] (stereo not given) | 32.3% (inactive) |  |
| Cc1ccn2nc(S(=O)(=O)Nc3c(F)cccc3F)nc2n1 | 0.0598% (inactive) |  |
| CCC(OC(C)=O)C(CC(C)NC)(c1ccccc1)c1ccccc1 (stereo not given) | -26.9% (inactive) |  |
| CC1(C)C(C=C(Cl)Cl)C1C(=O)OC(C#N)c1ccc(F)c(Oc2ccccc2)c1 (stereo not given) | -23.6% (inactive) |  |
| CCCCN(CCCC)C(=S)[S-].CCCCN(CCCC)C(=S)[S-].[Ni+2] |  | 0.237 µM (active) |
| ClC1(Cl)C2(Cl)C3(Cl)C4(Cl)C(Cl)(Cl)C5(Cl)C3(Cl)C1(Cl)C5(Cl)C24Cl (stereo not given) | 2.57% (inactive) |  |
| COP(=O)(OC)O/C(=C\Cl)c1cc(Cl)c(Cl)cc1Cl |  | 5.45 µM (active) |
| Cc1cc(C2CC2)nc(Nc2ccccc2)n1 | 10.2% (inactive) |  |
| CNC(=O)Oc1cc(C)cc(C(C)C)c1 | -2.75% (inactive) |  |
| c1ccc2c(c1)cc1ccc3cccc4ccc2c1c34 | 98.1% (inactive) |  |
